Bioassay records: PubChem, National Center for Advancing Translational Sciences (NCATS)
In the library only some 19% were active in any assay of this set; here they are far more common.
DT40 TDP1 CPT: qHTS for Inhibitors of human tyrosyl-DNA phosphodiesterase 1 (TDP1): qHTS in cells in presence of CPT; chicken DT40 Tdp1-/-;hTDP1 cells + 20 nM CPT, ATP luminescence, 48 h; Potency, µM (doses to about 46.2 µM), inactives show top-dose activity change, negative = growth inhibition, actives largely listed as inhibitors; 420,000 compounds, 12% hits; AID 686979, 2013; further: nearly all actives have a fitted effect of over 55% in size
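Chicken DT40 Tdp1-/- cells complemented with human TDP1, 400 cells/well, exposed to compounds plus 20 nM camptothecin for at least 48 h at 37 C; viability read as ATP content by CellTiter-Glo luminescence.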
VP16 counter: VP16 counterscreen qHTS for inhibitors of ROR gamma transcriptional activity | Drosophila S2 Gal4-VP16 UAS-luciferase, luminescence, 20 h | Potency, µM (titrated, usually from 53.6 µM), without a hit: at the top dose activity, negative = inhibition, most hits filed as inhibitors | 310,000 compounds, 3.5% hits | AID 2546, 2010;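 further: Gal4-VP16 expression switched on by copper sulfate through the metallothionein promoter; nearly all actives have a fitted effect of over 50% in size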
DT40 TDP1 no CPT: qHTS for Inhibitors of human tyrosyl-DNA phosphodiesterase 1 (TDP1): qHTS in cells in absence of CPT; Potency, µM (highest dose often 46.2 µM), without a hit: top-dose activity change, negative = growth inhibition, most hits filed as inhibitors; 420,000 compounds, 15% hits; DT40 Tdp1-/- hTDP1 cells, no CPT, ATP luminescence, 48 h; further: nearly all actives have a fitted effect of over 55% in size
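Luminescent ATP content (CellTiter-Glo) served as the growth readout. Knockout chicken DT40 cells expressing human TDP1 were exposed to compounds without camptothecin for a minimum 48 hr at 37 °C.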
TDP1 inh: qHTS Assay for Inhibitors of Tyrosyl-DNA Phosphodiesterase (TDP1); Tyrosyl-DNA phosphodiesterase 1 (Homo sapiens), Q9NUW8; recombinant TDP1, AlphaScreen DNA substrate cleavage; Potency, µM (highest dose often 130 µM), inactives show at the top dose activity change, negative = inhibition, usual class: inhibitors; 350,000 compounds, 0.28% hits; AID 485290, 2010; further: nearly all actives have a fitted effect of over 40% in size
Target sequence (Q9NUW8 whole entry, looked up): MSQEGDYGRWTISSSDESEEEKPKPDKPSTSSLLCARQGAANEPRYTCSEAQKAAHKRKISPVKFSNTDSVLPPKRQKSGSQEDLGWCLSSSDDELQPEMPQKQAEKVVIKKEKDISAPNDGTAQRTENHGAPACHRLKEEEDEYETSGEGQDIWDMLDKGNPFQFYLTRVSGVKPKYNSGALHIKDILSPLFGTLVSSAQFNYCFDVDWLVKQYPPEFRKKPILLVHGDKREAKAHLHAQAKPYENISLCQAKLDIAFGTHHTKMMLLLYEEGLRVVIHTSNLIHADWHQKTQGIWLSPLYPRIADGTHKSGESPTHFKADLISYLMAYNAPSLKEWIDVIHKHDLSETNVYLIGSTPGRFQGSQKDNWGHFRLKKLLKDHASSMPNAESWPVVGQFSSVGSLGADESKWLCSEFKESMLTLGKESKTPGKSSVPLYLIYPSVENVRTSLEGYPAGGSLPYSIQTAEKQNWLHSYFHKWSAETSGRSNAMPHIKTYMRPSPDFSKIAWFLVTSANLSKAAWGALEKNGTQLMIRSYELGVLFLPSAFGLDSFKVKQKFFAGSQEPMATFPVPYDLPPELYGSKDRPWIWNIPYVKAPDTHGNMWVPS
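Recombinant E. coli-expressed Tdp1 (1 nM) preincubated with compound 15 min at RT, then 5'-biotin/3'-phosphotyrosine-FITC DNA substrate (15 nM) added for 5 min. AlphaScreen beads (10 ug/ml) added, 10 min RT; tyrosine-FITC cleavage read as signal loss.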
RORgamma inh: qHTS for inhibitors of ROR gamma transcriptional activity | 310,000 compounds, 5.4% hits | Drosophila S2 Gal4-RORgamma UAS-luciferase reporter, 20 h | Potency, µM (top dose mostly 53.6 µM), inactives show at the top dose activity change, negative = inhibition, hits mostly inhibitors; further: nearly all actives have a fitted effect of over 60% in size
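In this cell-based reporter format, copper sulfate (700 uM final) drives Gal4–ROR gamma fusion expression from a metallothionein promoter in Drosophila Schneider cells; compounds preincubated 1 hr, reporter read after 20 hr at ambient temperature.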
An asterisk follows results filed as active; ? = inconclusive; . = not tested or not shown; [ ] = remark or other dose. The call rests on the fitted dose curve; in most records, active means well fitted curve in the direction sought with a large enough effect; inconclusive means small, poorly fitted or top-dose-only effect, or another doubt; inactive means no such curve, though single readings can be large; an effect the other way counts as inactive or inconclusive. On the % scale 0 is the no-effect control and ±100 the full control effect; potency means the concentration at half of the fitted maximal effect.

SMILES | DT40 TDP1 CPT | VP16 counter | DT40 TDP1 no CPT | TDP1 inh | RORgamma inh
C=CCn1c(SCc2csc(-c3ccc(Cl)cc3)n2)nnc1-c1ccccc1OC | 23µM* | -4% | ? | 3% | ?
CSCC[C@H](NC(=O)OC(C)(C)C)c1nnc(SCC=C(C)C)o1 | -26% | -20% | -13% | 7% | 11µM*
COc1ccc(-c2csc(NC(=O)CSC(C)C(=O)Nc3cc(C)on3)n2)cc1OC (stereo not drawn) | 18µM* | . | 10µM* | 3% | .
O=C(N/N=C/c1ccc(N2CCCCC2)o1)c1ccccc1[N+](=O)[O-] | ? | 8.9µM* | ? | 3% | ?
COc1ccc(C(CNC(=O)c2oc3cc(C)c(Cl)cc3c2C)N2CCCCC2)cc1 (stereo not drawn) | 13µM* | -7% | ? | 8% | 17%
Nc1c(-c2ccccc2)c(CN2CCOCC2)nn1-c1ccc(F)cc1 | 9% | -3% | 6% | 5% | -2%
CCc1nc2sc(C#N)c(N)c2c2c1CCCC2 | -7% | . | -17% | . | .
CCN(CC)C(=O)C1=C(C)N(CCC2=CCCCC2)C(=O)C(CC(=O)NCc2cccc3ccccc23)C1 (stereo not drawn) | 16µM* | . | ? | . | .
CC(C)OC(=O)c1ccc(COC(=O)c2cccc(-c3nnc(-c4ccccc4)o3)c2)cc1 | -25% | -26% | ? | 1% | 5%
CC(=O)N1CCCc2cc(S(=O)(=O)N3CCCC(C(=O)NCc4ccc(C)cc4)C3)ccc21 (stereo not drawn) | 18µM* | 2% | 23µM* | 4% | -2%
Cc1c(CCC(=O)NCCCN2CCCC2=O)c(=O)oc2cc(O)ccc12 | 12% | 7% | 5% | . | -9%
CCC(C)NC(=O)c1nc2c(nnn2Cc2ccccc2Cl)c(=O)[nH]1 (stereo not drawn) | -7% | 0% | ? | 3% | -19%
Cc1ccc(S(=O)(=O)N2c3ccccc3-c3c(ssc3=S)C2(C)C)cc1 | ? | ? | ? | 7% | -26%
C=CC[C@@H](Cc1ccc(F)cc1)C(=O)OC[C@@H]1CCCN1C(=O)[C@H](CC=C)CC(=O)N(CCO)Cc1ccccc1 | ? | . | 18µM* | -3% | .
CCCCn1c(NCc2ccc3c(c2)OCO3)nc2ccccc21 | ? | -6% | 26µM* | 3% | -10%
COc1ccc(/C=C/C(=O)O)cc1S(=O)(=O)NC1CCS(=O)(=O)C1 (stereo not drawn) | 4% | -21% | -3% | 50µM* | -2%
CCn1c(=O)c(C(=O)Nc2ncccc2O)c(O)c2ccccc21 | 13% | -3% | -2% | . | -33%
O=C(COc1ccc(Cl)cc1)N1CCN(Cc2ccc3c(c2)OCO3)CC1 | ? | -5% | ? | 6%[56.1 µM] | 44%
CCOc1ccccc1OCCCC(=O)Nc1cccc(S(=O)(=O)N2CCOCC2)c1 | ? | . | ? | 1% | .
COc1cccc(OCC(=O)NC2CC(=O)N(c3ccc4c(c3)OCCO4)C2)c1 (stereo not drawn) | 0% | . | 7% | 3% | .
CCC(=O)CN(Cc1cc(OC)ccc1OC)S(=O)(=O)c1ccccc1Br | ? | . | -8% | . | .
Cc1ccc(-c2cc3onc(-c4ccccc4)c3c(=O)n2C)cc1 | ? | . | ? | -7% | .
CCOc1ccc(CC(=O)Nc2cc(=O)n(C)c(=O)n2C)cc1 | -12% | -2% | ? | -3% | 13%
O=C1N/C(=C\c2ccc(O)cc2)C(=O)c2ccccc21 | 3.2µM* | 10µM* | 7.1µM* | 10% | ?
CCCCC(=O)NC(c1ccccc1)c1ccc2cccnc2c1O (stereo not drawn) | 0.58µM* | 2.5µM* | 0.73µM* | . | 1.3µM*
CN1CCN(C(=O)C2=C[C@H](c3ccc(C(F)(F)F)cc3)C[C@H](OCc3ccc(CO)cc3)O2)CC1 | 23µM* | -5% | ? | 0% | 11%
CCOC(=O)c1[nH]c2ccc(Br)cc2c1NC(=O)CCN1CCC(C)CC1 | ? | 7% | 18µM* | 8% | 3%
O=C(Nc1cc([N+](=O)[O-])ccc1N1CCCC1)c1ccccc1 | 5% | -7% | 1% | -3% | -7%
